Here are results for five molecules from PubChem BioAssay (NCATS).

Values without a mark were called inactive. Records with an inconclusive call do not appear. Active and inactive are the calls of the source. Unless noted, calls come from the whole dose curve; as a rule, active = well fitted curve in the direction sought with a large enough effect; inconclusive = small, poorly fitted or top-dose-only effect, or another doubt; inactive = no such curve, though single readings can be large; an effect the other way counts as inactive or inconclusive.

Assay [1] is described as follows: AP1 Signaling Pathway (AID 357; active = well fitted curve in either direction with a large enough effect, not every such curve was filed as active;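 note: ME-180 reporter cells stimulated with EGF at its EC50 level; % is set by controls: 0 for no effect and ±100 for the full control effect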). Conditions: ME-180 AP-1-bla reporter, EGF-induced, beta-lactamase ratio, 5 h; at 7.69 µM (top of the series) unless noted. Summed up:
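First, ME-180 AP-1-bla cells were cultured overnight at 37 °C in low-serum Opti-MEM. Next, titrated compounds with EC50 EGF were incubated 5 hours. Finally, CCF4 was added for 2.5 hours and the 460/530 nm ratio recorded.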

The nature of assay [2]: Stat Signaling Pathway (AID 446; active = well fitted curve in either direction with a large enough effect, not every such curve was filed as active;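 note: ME-180 cervical cancer cells given 40 pM IL-6 alongside compound; SIE-controlled beta-lactamase reporter measured as 460/530 nm FRET emission ratio; % is set by controls: 0 for no effect and ±100 for the full control effect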). The following applies: ME-180 SIE beta-lactamase reporter, IL-6 stimulated, 5 h. Summed up: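 ME-180 cells carrying a SIE-driven beta-lactamase reporter are stimulated with 40 pM IL-6 for 5 h at 37C in the presence of compound. The 460/530 nm FRET substrate ratio is read after 2.5 h at RT. Data are normalised to 300 pM IL-6 and to 125 nM JAK inhibitor controls.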

The target of assay [3] is Glucocorticoid receptor (Homo sapiens) (UniProt P04150). Nature of the assay: GR-EFC Redistribution (AID 451; calls by dose curve; note: potency is the fitted concentration of half-maximal effect). The following applies: CHO-K1 GR-EFC translocation, beta-gal luminescence, 2 h. The gist of the method: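 CHO-K1 cells stably expressing nuclear-localized β-gal enzyme acceptor and GR fused C-terminally to the enzyme donor fragment; ligand-driven nuclear translocation restores β-gal by complementation. Compounds titrated up to 46 uM final, 2 h at 37 °C; luminescence read.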
Glucocorticoid receptor (Homo sapiens), sequence (P04150 whole entry, looked up, the tested form may be a part): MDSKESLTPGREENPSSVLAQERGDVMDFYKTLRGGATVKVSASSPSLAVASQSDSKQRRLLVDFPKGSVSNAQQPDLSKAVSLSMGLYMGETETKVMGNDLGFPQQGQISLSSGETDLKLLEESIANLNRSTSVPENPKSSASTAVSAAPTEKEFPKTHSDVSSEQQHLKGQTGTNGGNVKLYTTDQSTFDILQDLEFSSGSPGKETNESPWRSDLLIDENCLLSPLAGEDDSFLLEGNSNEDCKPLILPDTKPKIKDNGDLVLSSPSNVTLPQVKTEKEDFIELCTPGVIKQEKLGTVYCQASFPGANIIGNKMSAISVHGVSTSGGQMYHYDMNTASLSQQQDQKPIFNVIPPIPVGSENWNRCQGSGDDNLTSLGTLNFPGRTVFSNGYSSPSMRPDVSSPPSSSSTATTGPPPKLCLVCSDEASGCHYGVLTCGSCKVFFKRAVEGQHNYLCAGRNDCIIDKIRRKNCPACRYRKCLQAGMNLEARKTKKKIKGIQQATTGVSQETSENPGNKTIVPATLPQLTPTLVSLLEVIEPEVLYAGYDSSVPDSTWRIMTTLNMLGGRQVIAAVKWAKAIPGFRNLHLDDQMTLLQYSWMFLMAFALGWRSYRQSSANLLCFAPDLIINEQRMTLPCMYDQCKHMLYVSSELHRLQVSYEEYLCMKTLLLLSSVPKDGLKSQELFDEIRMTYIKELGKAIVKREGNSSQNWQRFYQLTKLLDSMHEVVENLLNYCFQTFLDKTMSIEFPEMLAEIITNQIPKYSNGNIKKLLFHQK

Assay [4] deals with Mitogen-activated protein kinase 10 (Mus musculus) (UniProt Q61831). The assay can be described thus: JNK3 AlphaScreen Assay (AID 530; active = well fitted curve in either direction with a large enough effect, not every such curve was filed as active;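 note: kinase came from lysate of stimulated human HepG2 cells; signal reports phosphorylation of biotinylated GST-cJun 1-79 at Ser73 with 10 µM ATP; % is set by controls: 0 for no effect and ±100 for the full control effect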). The gist of the method: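 JNK3 came from HepG2 lysates pre-activated with IL-1beta and TNF-alpha and phosphorylated biotinylated GST-cJun (1-79) at 10 uM ATP, pH 7.6, room temperature. Compounds were titrated. AlphaScreen signal used anti-phospho-cJun (Ser73) antibody.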
(In general: Bead proximity is the source of the signal in Alpha formats.)

Assay [5] deals with 3',5'-cyclic-AMP phosphodiesterase 4B (Homo sapiens) (UniProt Q07343). The assay can be described thus: qHTS Assay for Inhibitors of PDE-IV (AID 607; active = well fitted activation curve with a large enough effect in the main read-out, with a control signal flat, not every such curve was filed as active; note: % of control where 0% means no effect). Summed up:
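HEK293 ACTOne cells with CNG channel (1000/well), endogenous PDE4; membrane potential dye, compounds up to 22.9 uM final. Fluorescence Ex 535/Em 590; RO 20-1724 (100 uM final) as reference.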
For orientation: qHTS replaces the single test concentration by a dilution series.

Assay [6] concerns the target Guanine nucleotide-binding protein G(i) subunit alpha-1 (Homo sapiens) (UniProt P63096). The assay can be described thus: qHTS Assay for Inhibitors of RGS12 GoLoco Motif Activity (Green Fluorophore) (AID 879).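 Note: 0% = labeled peptide with Gαi1 and full inhibition = labeled peptide alone without protein; negative values mean loss of peptide binding seen as reduced polarization.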 Summed up: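 Fluorescence polarization assay: 50 nM Gαi1 with 10 nM FITC-labeled RGS12 GoLoco peptide in 10 mM Tris pH 7.5, 150 mM NaCl, 0.1 mM GDP, 0.05% NP40, 10 min at room temperature with compound.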

Assay [7] is described as follows: qHTS Assay for Identification of Small Molecule Agonists for Thrombopoietin (TPO) Signaling Pathway (AID 917). Note: % is set by controls: 0 for no effect and ±100 for the full control effect. The gist of the method: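 Reporter: GpIIb promoter–luciferase in murine Ba/F3 expressing human TPO receptor. Pre-starved of IL-3 overnight; compounds with 26 pM TPO, 24 hrs, 37 C/5% CO2; luminescence read.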
Assay [8] concerns the target Muscarinic acetylcholine receptor M1 (Rattus norvegicus) (UniProt P08482). Nature of the assay: qHTS Assay for Antagonists of Acetylcholine Muscarinic M1 Receptor: Measurement of IP-One Response (AID 944). Note: nearly all actives have a fitted effect of over 75% in size. Summed up: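 Steps: plate transfected CHO-M1 cells overnight; add test compound, 10 min; add carbachol (200 nM, EC80) in stimulation buffer with LiCl; incubate 30 min; add labelled IP1 tracer and anti-IP1 antibody in lysis buffer; read HTRF after 10 min.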

For assay [9], the target named is Pyruvate kinase (Leishmania mexicana) (UniProt Q27686). Nature of the assay: qHTS Validation Assay for Inhibitors of Leishmania Mexicana Pyruvate Kinase (AID 945).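 Note: 0% = DMSO only neutral control wells.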 Summed up: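 Read-out: luminescence from PKLight stop/detection reagent, data normalized to DMSO. Reaction: 0.2 nM E451W LmPYK, 0.5 mM PEP, 0.1 mM ADP, pH 7.2, 1 h room temperature.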
Pyruvate kinase (Leishmania mexicana), sequence (Q27686 2-499 E452W): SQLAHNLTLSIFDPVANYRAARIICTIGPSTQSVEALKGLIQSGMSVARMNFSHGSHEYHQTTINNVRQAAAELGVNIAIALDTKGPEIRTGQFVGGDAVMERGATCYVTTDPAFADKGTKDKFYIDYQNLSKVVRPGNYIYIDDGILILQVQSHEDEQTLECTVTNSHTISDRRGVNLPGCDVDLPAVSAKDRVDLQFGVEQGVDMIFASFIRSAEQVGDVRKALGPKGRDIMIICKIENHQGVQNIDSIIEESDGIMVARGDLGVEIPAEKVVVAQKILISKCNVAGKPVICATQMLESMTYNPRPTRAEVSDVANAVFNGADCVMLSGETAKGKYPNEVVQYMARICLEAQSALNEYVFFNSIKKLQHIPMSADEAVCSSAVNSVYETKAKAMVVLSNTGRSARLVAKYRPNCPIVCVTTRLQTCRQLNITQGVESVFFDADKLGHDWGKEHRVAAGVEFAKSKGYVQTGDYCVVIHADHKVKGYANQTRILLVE
The target in assay [10] is Pyruvate kinase PKM (Homo sapiens) (UniProt P14618). The assay can be described thus: qHTS Assay for Activators of Human Muscle Pyruvate Kinase (AID 954; active = well fitted curve in the direction sought with a large enough effect, not every such curve was filed as active;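 note: 0% = uninhibited enzyme and -100% = no enzyme or full thiadiazolimine inhibition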). The gist of the method: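 Purified human PKM2 (0.1 nM) with 0.5 mM PEP (Km) and 0.1 mM ADP in 50 mM imidazole pH 7.2, KCl, MgCl2, 1 h at room temperature; ATP formed read by coupled luciferase luminescence. Normalized to no-enzyme/110 uM thiadiazolimine inhibition; 0.3 nM enzyme column for activation.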
Pyruvate kinase PKM (Homo sapiens), sequence (P14618 whole entry, looked up): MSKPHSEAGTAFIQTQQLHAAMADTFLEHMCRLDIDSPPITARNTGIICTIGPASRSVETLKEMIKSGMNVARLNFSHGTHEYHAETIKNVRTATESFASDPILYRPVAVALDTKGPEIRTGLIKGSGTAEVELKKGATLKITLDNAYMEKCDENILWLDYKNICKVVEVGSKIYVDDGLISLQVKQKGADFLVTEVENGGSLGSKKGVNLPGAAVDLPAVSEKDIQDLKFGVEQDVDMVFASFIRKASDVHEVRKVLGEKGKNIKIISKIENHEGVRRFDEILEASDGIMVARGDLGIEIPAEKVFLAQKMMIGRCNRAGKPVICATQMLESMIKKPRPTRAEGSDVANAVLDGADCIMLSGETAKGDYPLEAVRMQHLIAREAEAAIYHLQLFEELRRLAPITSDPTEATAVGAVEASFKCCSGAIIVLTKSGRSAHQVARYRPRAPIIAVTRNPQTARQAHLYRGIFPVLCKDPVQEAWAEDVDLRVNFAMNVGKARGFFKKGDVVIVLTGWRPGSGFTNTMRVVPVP

Assay [11] concerns the target Alpha-galactosidase A (Homo sapiens) (UniProt P06280). Nature of the assay: Counterscreen for Glucocerebrosidase Inhibitors: qHTS Assay for Human alpha-Galactosidase at pH 4.5 (AID 992). Note: 0% is about no effect. Summed up:
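Human enzyme (2 nM) with 80 uM 4-methylumbelliferyl alpha-D-galactopyranoside in 50 mM citric acid, 0.005% Tween-20, pH 4.5, 20 min at room temperature. Compounds 0.7 nM–77 uM; fluorescence Ex 365/Em 440 after pH 10 stop; AC50 from Hill fits.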

Assay [12] concerns the target alpha-glucosidase (Oryza sativa, rice) (UniProt Q653V4). The assay can be described thus: Counterscreen for Glucocerebrosidase Inhibitors: qHTS Assay for Rice alpha-Glucosidase at pH 5.0 (AID 997).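 Note: 0% = full activity with enzyme and -100% = basal without enzyme.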 Summed up: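 Rice alpha-glucosidase (4 nM final) with 400 uM 4-methylumbelliferyl-alpha-D-glucopyranoside in citrate buffer pH 5.0, 20 min at room temperature, stopped at pH 10; fluorescence 365/440 nm, compounds 0.7 nM–77 uM, AC50 from Hill fits.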

Assay [13] has as its target Cytochrome P450 1A2 (Homo sapiens) (UniProt P05177). Nature of the assay: p450-cyp1a2 (AID 410; calls by dose curve; note: potency is the fitted concentration of half-maximal effect;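 for activity change, negative = inhibition: -100% = full effect of reference inhibitor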). Summed up: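 Inhibition was calculated relative to 57 uM furafylline (full inhibition). The reaction used human CYP1A2 at 20nM with Luciferin-ME at its Km, 100uM, driven by an NADPH-regenerating system for 60 min at room temperature.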
A short description of assay [14]: NFAT Signaling Pathway (AID 444; active = well fitted curve in either direction with a large enough effect, not every such curve was filed as active). The following applies: Jurkat NFAT-bla M1, carbachol, beta-lactamase ratio, 5 h; at 7.69 µM (top of the series) unless noted. Summed up: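 Jurkat cells carrying an NFAT-driven β-lactamase reporter and co-transfected muscarinic M1 receptor were treated with compound plus carbachol (1 uM final, an EC50 level) for 5 h at 37 °C. CCF4 loading followed for 1 h at RT; 460/530 nm ratio gave %activity.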

Assay [15] concerns the target Glucocorticoid receptor (Homo sapiens) (UniProt P04150). Nature of the assay: GR-GFP Redistribution (AID 450;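 active = compounds whose dose series gives a full or clear partial fitted curve of increased nuclear translocation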; note: potency is the fitted concentration of half-maximal effect). The following applies: U2OS GR-GFP nuclear translocation, laser cytometry, 2 h.
Assay [16] in a line: qHTS Assay for Identification of Small Molecule Antagonists for NFkB Signaling Pathway (AID 895; active = well fitted inhibition curve with a large enough effect in the signal ratio, with a control signal flat, not every such curve was filed as active; the % refers to the signal ratio; note: % is set by controls: 0 for no effect and ±100 for the full control effect). Summed up:
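NFkB-bla ME-180 cervical carcinoma cells with beta-lactamase reporter under NFkB response element; compounds added, then TNF alpha at 10 pM final (EC50), 5 h at 37 C. LiveBLAzer substrate 2 h, room temperature; emission 460/530 nm at 405 nm excitation.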

Where [17] appears, read: at 7.69 µM (top of the series) unless noted.

Cytochrome P450 1A2 (Homo sapiens), sequence (P05177 whole entry, looked up): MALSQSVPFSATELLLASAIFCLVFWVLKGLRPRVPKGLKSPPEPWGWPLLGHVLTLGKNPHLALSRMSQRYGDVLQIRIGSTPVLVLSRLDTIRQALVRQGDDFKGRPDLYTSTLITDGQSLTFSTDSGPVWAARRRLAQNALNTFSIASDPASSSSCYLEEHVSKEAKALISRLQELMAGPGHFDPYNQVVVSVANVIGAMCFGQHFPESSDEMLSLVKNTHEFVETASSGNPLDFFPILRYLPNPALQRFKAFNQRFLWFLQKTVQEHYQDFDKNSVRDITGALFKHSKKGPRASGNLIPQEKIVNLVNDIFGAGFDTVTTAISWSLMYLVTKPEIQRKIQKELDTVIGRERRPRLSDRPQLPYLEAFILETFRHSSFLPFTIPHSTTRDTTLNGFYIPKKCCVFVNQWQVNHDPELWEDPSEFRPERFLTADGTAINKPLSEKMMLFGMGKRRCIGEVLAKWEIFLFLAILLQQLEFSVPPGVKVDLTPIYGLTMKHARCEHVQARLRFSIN
Muscarinic acetylcholine receptor M1 (Rattus norvegicus), sequence (P08482 whole entry, looked up): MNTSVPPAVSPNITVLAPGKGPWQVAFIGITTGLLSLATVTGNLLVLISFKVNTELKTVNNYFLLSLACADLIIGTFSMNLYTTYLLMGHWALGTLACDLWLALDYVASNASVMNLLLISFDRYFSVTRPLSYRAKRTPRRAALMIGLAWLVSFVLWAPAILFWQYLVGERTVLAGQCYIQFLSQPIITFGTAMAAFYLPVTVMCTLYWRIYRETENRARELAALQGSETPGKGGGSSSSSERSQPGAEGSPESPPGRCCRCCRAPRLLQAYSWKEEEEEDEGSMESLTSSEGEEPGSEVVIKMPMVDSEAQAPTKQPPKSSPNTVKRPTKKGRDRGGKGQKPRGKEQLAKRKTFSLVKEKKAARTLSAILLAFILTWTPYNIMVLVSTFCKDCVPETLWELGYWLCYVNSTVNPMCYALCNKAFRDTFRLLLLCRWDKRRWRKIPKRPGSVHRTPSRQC
Guanine nucleotide-binding protein G(i) subunit alpha-1 (Homo sapiens), sequence (P63096 whole entry, looked up): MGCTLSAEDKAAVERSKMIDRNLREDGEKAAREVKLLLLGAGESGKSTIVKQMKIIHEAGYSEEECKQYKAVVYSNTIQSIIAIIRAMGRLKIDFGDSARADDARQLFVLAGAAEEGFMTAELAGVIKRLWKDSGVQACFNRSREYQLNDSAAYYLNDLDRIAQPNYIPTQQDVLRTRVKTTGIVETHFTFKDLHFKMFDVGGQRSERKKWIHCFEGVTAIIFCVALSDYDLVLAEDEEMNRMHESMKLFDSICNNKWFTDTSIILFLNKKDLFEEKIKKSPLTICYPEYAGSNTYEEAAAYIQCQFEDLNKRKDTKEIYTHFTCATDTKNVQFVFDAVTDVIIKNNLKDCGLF
Alpha-galactosidase A (Homo sapiens), sequence (P06280 whole entry, looked up): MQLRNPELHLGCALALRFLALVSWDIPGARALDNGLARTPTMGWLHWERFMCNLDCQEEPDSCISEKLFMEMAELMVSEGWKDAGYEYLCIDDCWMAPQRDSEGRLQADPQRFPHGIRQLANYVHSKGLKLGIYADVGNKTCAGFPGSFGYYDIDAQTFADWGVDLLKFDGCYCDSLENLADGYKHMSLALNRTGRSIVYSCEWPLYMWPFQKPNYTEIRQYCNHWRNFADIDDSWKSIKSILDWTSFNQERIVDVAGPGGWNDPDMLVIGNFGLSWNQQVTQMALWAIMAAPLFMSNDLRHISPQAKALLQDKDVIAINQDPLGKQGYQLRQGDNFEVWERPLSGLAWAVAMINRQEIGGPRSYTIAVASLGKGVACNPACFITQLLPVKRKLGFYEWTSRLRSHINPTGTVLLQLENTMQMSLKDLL
3',5'-cyclic-AMP phosphodiesterase 4B (Homo sapiens), sequence (Q07343 whole entry, looked up): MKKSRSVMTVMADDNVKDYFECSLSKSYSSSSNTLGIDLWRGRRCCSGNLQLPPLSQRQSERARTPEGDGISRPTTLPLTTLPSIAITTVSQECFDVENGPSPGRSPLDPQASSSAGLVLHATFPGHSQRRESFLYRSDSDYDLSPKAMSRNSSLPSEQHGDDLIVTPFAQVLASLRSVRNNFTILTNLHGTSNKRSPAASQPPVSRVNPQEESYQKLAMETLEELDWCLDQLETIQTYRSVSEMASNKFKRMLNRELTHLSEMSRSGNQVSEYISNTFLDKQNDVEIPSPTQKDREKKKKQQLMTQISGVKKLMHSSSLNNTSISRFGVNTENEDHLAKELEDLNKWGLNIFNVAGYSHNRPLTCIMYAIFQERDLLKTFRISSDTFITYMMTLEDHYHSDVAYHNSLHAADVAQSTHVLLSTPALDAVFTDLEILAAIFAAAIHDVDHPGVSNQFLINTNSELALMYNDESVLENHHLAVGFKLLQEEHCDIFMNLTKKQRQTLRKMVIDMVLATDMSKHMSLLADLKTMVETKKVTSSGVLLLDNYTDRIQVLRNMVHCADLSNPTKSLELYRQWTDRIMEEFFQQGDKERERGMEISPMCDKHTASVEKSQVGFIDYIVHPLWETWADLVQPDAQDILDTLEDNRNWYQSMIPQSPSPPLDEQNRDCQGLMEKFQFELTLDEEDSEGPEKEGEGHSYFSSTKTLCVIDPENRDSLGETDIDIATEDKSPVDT

With `COC(=O)[C@](C)(N)Cc1ccc(O)cc1`, in [1], the activity change, negative = inhibition is 9.7% [at 38 µM]. Further, the activity, negative = inhibition in assay [2] (setting [17]) is -6.8% [at 38 µM]. In assay [3], the Potency was over 46 µM. Also, the Potency result in [4], in assay [5], in assay [8] and in [12] was “inactive” throughout. Also, the molecule was called inactive in assay [6], in [7], in [9], in [10] and in [11].
With `C(=C/c1ccccc1)/CN1CCN(C(c2ccccc2)c2ccccc2)CC1`, the activity, negative = inhibition in assay [2] (at 17.2 µM (top of the series)) is -6.97%; in assay [2] (at 38 µM (top of the series)) it was 12.7%. The Potency result in [4] and in assay [5] was “inactive” throughout.
As for `COc1c2c(nc3ccccc13)O[C@@H]([C@@](C)(O)CO)C2`, the Potency in [13] is 15.8 µM (active); in assay [15], over 46 µM; in assay [3], over 46 µM. For the same molecule, in assay [14], the activity change, negative = inhibition is -2.6% [at 38 µM]. Besides, the Potency result in [4], in [5], in [16], in assay [8] and in assay [12] was “inactive” throughout. For the same molecule, the call in assay [6], in assay [9], in assay [10] and in assay [11] was inactive.
Turning to `OC[C@@H]1O[C@@H](n2cnc3c(NC4CCCCC4)ncnc32)[C@@H](O)[C@H]1O`, the activity change, negative = inhibition in assay [1] is -12.8% [at 38 µM]; in assay [14], 1.85% [at 38 µM]. Further, the Potency result in [13], in assay [5], in assay [16], in assay [8] and in assay [12] was “inactive” each time. In addition, the Potency in [15] and in [3] was over 46 µM in each case. Besides, the outcome in assay [6], in assay [9], in assay [10] and in [11] was inactive.
For the molecule `C[N+](C)(C)c1cc2c(nn1)Nc1ccccc1S2`, in [1], the activity change, negative = inhibition is -0.66%. For the same molecule, the values for the Potency in assay [13], in [15] and in assay [3] were 2 µM (active), over 46 µM and over 9.22 µM, respectively. Also, the activity, negative = inhibition in assay [2] (setting [17]) was 19.9%. For the same molecule, the Potency entry in assay [4] and in assay [5] was “inactive” throughout.
